High-throughput results (PubChem)
Shown are actives, neighbours in structure and some others; about 3.3% of the full set was active somewhere.
RE007 growth inh – less growth of the S. pombe RE007 Vpr strain | S. pombe RE007 Vpr strain, BacTiter-Glo ATP luminescence, 24 h | Potency, µM (doses to about 92.2 µM), without a hit: at the top dose activity change, negative = less growth, most hits filed as inhibitors | 360,000 tested, 0.21% active | AID 651644; active = well fitted falling curve with a large enough effect; inconclusive = small, poorly fitted or top-dose-only effect; inactive = no such curve, though single readings can be large or run the other way; also: % is scaled to controls: 0 for no effect and ±100 for the full control effect; nearly all actives have a fitted effect of over 50% in size
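Fission yeast strain RE007, carrying one chromosomally integrated HIV-1 vpr copy, was seeded at OD 0.01 in PMG+AL medium with 23 nL pinned compound. After 24 h at 30 °C and 99% humidity, viability was read by BacTiter-Glo luminescence.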
NS1 inh – blocks influenza NS1 protein function; Potency, µM (titrated, usually from 46.1 µM), without a hit: at the highest dose activity, positive = more growth; 270,000 tested, 0.4% active; AID 2326; calls by dose curve; also: actives are rising curves; nearly all actives have a fitted effect of over 50% in size
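In this qHTS, NS1 from influenza A is expressed in budding yeast, where it slows growth. Cells are switched from glucose to 2% galactose medium (pH 6.0, -URA), treated with compound, and growth recovery is read at OD600.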
TbPYK inhibitor – inhibitors of Trypanosoma brucei pyruvate kinase; Q57TT1; TbPYK enzyme, Kinase-Glo Plus ATP luminescence, 45 min; Potency, µM (highest dose often 76.8 µM), inactives show at the top dose activity, negative = inhibition, usual class: inhibitors; 410,000 tested, 0.12% active; also: % is scaled to controls: 0 for no effect and ±100 for the full control effect; nearly all actives have a fitted effect of over 50% in size
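ADP (130 uM final) triggers the TbPYK reaction after compound addition; incubation is 45 min at room temperature. Kinase-Glo Plus is then added and luminescence imaged. Normalized data are fitted to concentration-effect curves.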
Sm TGR block – inhibitors of Schistosoma mansoni thioredoxin glutathione reductase. Potency, µM (doses to about 114 µM), inactives show at the top dose activity change, negative = inhibition, most hits filed as inhibitors. AID 485364. 360,000 tested, 3% active. purified TGR, DTNB reduction, TNB absorbance 405 nm; also: % is scaled to controls: 0 for no effect and ±100 for the full control effect; nearly all actives have a fitted effect of over 60% in size
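Kinetic colorimetric format: TGR-catalysed, NADPH-driven DTNB reduction monitored via TNB absorbance. Enzyme dispensed at 20 nM; compound exposure 15 min at room temperature before reaction start.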
SARS PLP yeast – blocks SARS-CoV papain-like protease in a yeast assay; S. cerevisiae expressing SARS-CoV PLpro, growth rescue; Potency, µM (top dose mostly 32.9 µM), inactives show top-dose activity, positive = growth rescue, actives largely listed as activators; 330,000 tested, 0.19% active; calls by dose curve; also: 0% is about no effect; nearly all actives have a fitted effect of over 55% in size
LmPK inh – LmPK (Leishmania mexicana) enzyme inhibition; Q27686; purified LmPK, Kinase-Glo ATP luminescence, 1 h; Potency, µM (doses to about 57.5 µM), for the others: top-dose activity change, negative = inhibition, hits mostly inhibitors; 290,000 tested, 0.37% active; also: % is scaled to controls: 0 for no effect and ±100 for the full control effect
Target sequence (Q27686 whole entry, looked up): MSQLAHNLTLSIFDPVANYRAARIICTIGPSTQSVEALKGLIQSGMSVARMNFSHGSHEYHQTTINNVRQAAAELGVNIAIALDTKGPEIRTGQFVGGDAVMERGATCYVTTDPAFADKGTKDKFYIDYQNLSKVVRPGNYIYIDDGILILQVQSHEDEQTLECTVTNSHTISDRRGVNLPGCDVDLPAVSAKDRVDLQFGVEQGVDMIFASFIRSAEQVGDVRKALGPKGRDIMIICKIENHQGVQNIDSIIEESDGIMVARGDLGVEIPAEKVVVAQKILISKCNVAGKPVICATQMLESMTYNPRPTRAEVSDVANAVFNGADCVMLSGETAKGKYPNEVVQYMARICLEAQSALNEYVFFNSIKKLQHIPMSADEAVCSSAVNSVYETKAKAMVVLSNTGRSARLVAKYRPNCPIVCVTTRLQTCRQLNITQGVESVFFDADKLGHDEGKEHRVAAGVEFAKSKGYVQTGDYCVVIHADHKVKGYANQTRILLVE
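Purified LmPK (0.1 nM) with 0.5 mM PEP and 0.1 mM ADP in imidazole buffer pH 7.2 with MgCl2/KCl, 1 h at room temperature. ATP formed was read by luciferase luminescence and normalized to no-enzyme and uninhibited controls.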
* marks the source's active call; other numbers are inactive results; ? = inconclusive; · = not tested or not shown; [ ] = dose if it differs, or a comment. Unless noted, calls follow the shape of the dose curve; as a rule, active = well fitted curve in the direction sought with a large enough effect; inconclusive = small, poorly fitted or top-dose-only effect, or another doubt; inactive = no such curve, though single readings can be large; an effect the other way counts as inactive or inconclusive. Potency is read from the fitted curve at half-maximal effect.

SMILES	RE007 growth inh	NS1 inh	TbPYK inhibitor	Sm TGR block	SARS PLP yeast	LmPK inh
O=C(Nc1ccc(Oc2ccc3ccccc3c2)cc1)c1ccco1	?	-146%	4%	8%	-23%	7%
CCOC(=O)N1CCN(C2CC(=O)N(c3ccc(Cl)c(Cl)c3)C2=O)CC1 (stereo not drawn)	11µM*	-23%	-7%	20µM*	-96%	-2%
Cc1cc(C)n2c(=S)[nH]nc2n1	5%	3%	10µM*	-34%	12%	1%
COc1ccc(N2CCN(C(=O)CN(c3ccccc3)S(=O)(=O)c3ccc(OC)cc3)CC2)cc1	-8%[3.69 µM]	1%	·	-16%	7%	3%
CC(C)CCNC(=O)c1ccc2nc(CCc3ccccc3)oc2c1	·	·	-2%	1%	·	·
COc1cccc(C(=O)CC2(O)C(=O)Nc3ccc(Cl)cc32)c1 (stereo not drawn)	·	·	0%	-4%	·	·
O=C(O)COc1nn(Cc2ccccc2)c2ccccc12	·	·	0%	·	·	·
CCc1ccccc1NC(=O)Cn1ccn(-c2cc(C)cc(C)c2)c(=O)c1=O	·	·	7%	-7%	·	·
CC(C)(CO[C@H]1C[C@H]2CC[C@@]1(C)C2(C)C)[N+](=O)[O-]	·	3%	·	·	·	·
Cc1ccc(SCc2[nH]nc3c2C(c2ccc(C)o2)C(C#N)=C(N)O3)cc1 (stereo not drawn)	0%	-63%	1%	25µM*	-30%	7%
O=C1NC(=O)C(=Cc2cccc(OCCOc3ccccc3)c2)C(=O)N1	-14%	-7%	?	11µM*	-1%	1%
N=C1/C(=C\c2coc3ccc(O)cc3c2=O)C(=O)N=C2SC=CN12	4%	6%	-10%	28µM*	0%	-3%
O=C1CC(N2CCC(c3nc4ccccc4o3)CC2)C(=O)N1c1ccc(Cl)c(C(F)(F)F)c1 (stereo not drawn)	28µM*	-132%	-3%	14µM*	?	0%
Cc1ccc2nc(-c3ccsc3)c(Nc3ccc(Cl)cc3)n2c1	·	·	-5%	-1%	·	·
CC(Sc1nnc2ccc3ccccc3n12)C(=O)Nc1ccc(Cl)cc1 (stereo not drawn)	·	·	4%	3%	·	·
CCOc1ccc(CCNC(=O)CCS(=O)(=O)c2ccc(Br)cc2)cc1OCC	5%	5%	-11%	-1%	1%	-2%
COc1cc(CCN)c(OC)cc1Br	·	·	4%[157 µM]	·	·	·
COc1cccc2cc(C(=O)C3=C(O)C(=O)N(Cc4ccco4)C3c3cccnc3)oc12 (stereo not drawn)	-6%	1%	4%	25µM*	2%	8%
O=C(/C=C/c1ccc([N+](=O)[O-])s1)N1CCCC1	?	·	1%	28µM*	-7%	0%
CCCCCCC(=O)N(O)C1CC(=O)N(c2ccc(C)cc2)C1=O (stereo not drawn)	0%[3.69 µM]	-36%	·	0.56µM*	-48%	-1%
O=C(Nc1ccc2c(c1)OCO2)c1ccc(Br)o1	9%	-78%	-4%	0%	-7%	22µM*
Cc1cc(C)cc(NC(=O)c2ccc3c(O)c(S(=O)(=O)c4ccccc4)c(=O)[nH]c3c2)c1	·	·	-4%	-2%	·	·
COc1ccc(Oc2coc3c(CN4CCOCC4)c(O)ccc3c2=O)cc1	0%	0%	0%	45µM*	5%	-1%
CC1=CC(c2ccccc2)n2nc(NC(=O)CCC(=O)O)nc2N1 (stereo not drawn)	1%	2%	-2%	13µM*	0%	-5%
CC(=O)Nc1nc2n(n1)C(c1ccc(F)cc1)C=C(c1ccccc1)N2 (stereo not drawn)	-5%	-1%	-5%	3.2µM*	3%	3%
SMILES	RE007 growth inh	NS1 inh	TbPYK inhibitor	Sm TGR block	SARS PLP yeast	LmPK inh
O=C(COc1ccc(Cl)cc1)NCC(c1ccco1)S(=O)(=O)c1ccc(Cl)cc1 (stereo not drawn)	·	·	-18%	28µM*	·	·
CCn1cc(C(=O)NC(=S)Nc2ccccc2[N+](=O)[O-])cn1	-15%	8%	0%	-4%	·	0%
Cc1nc2ccccc2nc1-c1ccc(N=[N+]([O-])c2ccc(-c3nc4ccccc4nc3C)cc2)cc1	·	-8%	·	·	·	·
CCOC(=O)c1c(C)oc2c1c(C(c1cccnc1)N1CCN(C)CC1)c(O)c1ccccc12 (stereo not drawn)	·	-70%	·	0.56µM*	-12%	-4%
O=C(Nc1ccc(C(=O)OCc2cc(=O)n3nc(C4CC4)sc3n2)cc1)c1cccc(F)c1	·	·	-25%	11%	·	·
Cc1c2cnn(-c3ccccc3)c(=O)c2c(C)n1CCCC(=O)Nc1ccc(F)cc1F	·	·	1%	?	·	·
CC(=O)c1ccc2c(c1)C1C=CCC1C(C(=O)O)N2 (stereo not drawn)	-1%	14%	-20%	?	0%	-20%
O=C(CC(Nc1ccc(F)cc1)C(=O)O)c1ccccc1 (stereo not drawn)	-14%	-9%	-21%	1.8µM*	-8%	-30%
O=C(COC(=O)C1CC2C=CC1C2)NCc1ccco1 (stereo not drawn)	5%	-10%	2%	50µM*	-4%	1%
CN1C(=O)C(=Cc2coc3ccccc3c2=O)C(=O)N(C)C1=O	-29%	-32%	?	10µM*	-1%	0%
COc1ccc(C(=O)N2CCC[C@@]3(CCN(Cc4ccc(C#N)cc4)C3)C2)cc1	·	·	0%	·	·	·
CCn1nc(C)cc1C(=O)N1CCCC(N2CCN(c3cccc(Cl)c3)CC2)C1 (stereo not drawn)	·	-22%	·	2%	-1%	-1%
O=C(CC1C(=O)NCCN1Cc1cccc(C(F)(F)F)c1)NC1CCCCCC1 (stereo not drawn)	3%	10%	-6%	22µM*	1%	-14%
Cn1c2ccccc2c(=O)c2c(=O)n(Cc3ccco3)c(-c3ccc(F)cc3)nc21	5%	4%	0%	40µM*	0%	-6%
OCCCc1n[nH]c(=S)n1-c1ccccc1	-17%	-2%	-2%	45µM*	-1%	5%
CCCCn1c(N)c(N(CCOC)C(=O)c2ccc(-n3c(C)ccc3C)cc2)c(=O)[nH]c1=O	1%	·	-5%	40µM*	-1%	·
c1csc(C2C3=C(Nc4ncnn42)c2ccccc2OC3)c1 (stereo not drawn)	-18%	-5%	-25%	45µM*	-3%	4%
CC(C)CNc1nc2ncnc(N)c2[nH]1	·	-4%	·	·	·	·
O=C1NC(=S)NC(=O)C1=Cc1ccc(OCC(=O)N2CCCC2)cc1	2%	7%	?	10µM*	0%	10%
O=C(O)c1cccc(NC(=S)N/N=C/c2cccc(O)c2)c1	-8%	·	-6%	1%	1%	-7%
CCc1ccc(NC(=O)N2CCN(Cc3cc(=O)n4nc(-c5ccccc5OC)sc4n3)CC2)cc1	·	·	-2%	2%	·	·
CCOC(=O)C1=C(c2ccc(OC)cc2)OC(N)=C(C#N)C1c1cccnc1 (stereo not drawn)	2%	-1%	1%	11µM*	0%	5%
NC(=O)c1sc2nc3c(c(-c4ccco4)c2c1N)CCCC3	20%	-3%	-10%	-22%	1%	-1%
O=C(O)CCc1ccc(-c2ccc(Cl)cc2)o1	-11%	-151%	?	5µM*	-37%	-9%
